For 28 molecules, inhibition results are on record in PubChem BioAssay AID488862 (Broad Institute, 2010).

In all, about 340,000 compounds went through this assay and about 1,200 (0.35%) were called active. No stated cut-off is given here; in the data, active means inhibition above about 52%; inactive means the rest. The full list was thinned out, with actives kept by preference.

The experiment can be described thus: suppresses PrP 5' UTR mRNA reporter expression (AID 488862). Further: 0 = median of the neutral control wells. The settings on record: cell-based PrP 5' UTR mRNA reporter, plate reader; active compounds read high; concentration not given here.
What is called inhibition is the relative decrease from the control value, in per cent. Turning to `OCC1(Cc2ccccc2)CCN(Cc2cc3ccccc3o2)CC1`, the inhibition was 74.7% (active).
With `CCOc1ccc(N/C=C/C(=O)c2cc(OC)c(OC)c(OC)c2)cc1`, the inhibition was -105% (inactive).
`Cc1ccsc1C(=O)OCC(=O)c1cc(C)n(CC2CCCO2)c1C` (stereo not drawn): the inhibition is 78.7% (active).
Regarding `O=C(Nc1ccc(N2CCN(C(=O)C3CC3)CC2)cc1)c1cccs1`, the inhibition was -16.9% (inactive).
Regarding `Cc1cc(C)c(SCCc2ccncc2)c(C)c1`, the inhibition is -26.1% (inactive).
Next, `COc1ccccc1C1C2=C(COC2=O)Nc2cc3c(cc21)OCO3` (stereo not drawn): 65.7% (active); `Cc1cc(C)nc(/N=C2\NC(=O)CC(C(=O)O)N2c2ccc(Cl)cc2Cl)n1` (stereo not drawn): -13.6% (inactive).
Under `N#Cc1nc(N)nc(N(c2ccccc2)c2ccccc2)n1` stands -20.2% (inactive); under `Cc1cc(NC(=O)/C=C/C(=O)N(c2ccccc2C)C(C(=O)NC2CCCC2)c2ccc(F)cc2)no1` (stereo not drawn), -18% (inactive).
Regarding `Cc1nc(N=C(N)N)nc2c(C)cccc12`, the inhibition was -22.8% (inactive).
Take `CCOCCN(C=O)c1cccc(OC)c1`: the inhibition was -5.07% (inactive).
Under `Cc1ccc(S(=O)(=O)NCCSc2ccccc2)cc1[N+](=O)[O-]` stands -22.1% (inactive).
Under `CC(=O)c1sc(NC(=O)CCN2C(=O)C3CC=CCC3C2=O)nc1-c1ccccc1` (stereo not drawn) stands -19.1% (inactive); under `CCCn1nc(NS(=O)(=O)c2ccccc2)c2cc3cc(C)ccc3nc21`, -7.37% (inactive).
Take `COc1ccc(-n2c(Cc3cccn3C)nnc2SCC(=O)Nc2cc(C)cc(C)c2)cc1`: the inhibition was 6.37% (inactive).
Under `Cc1cc(Nc2ccccc2)n(C(=O)c2ccc(N)cc2)n1` stands 67.9% (active); under `CC(C)(C)c1ccc(OC(=O)N2CCCCC2)cc1`, -72.8% (inactive).
Consider `COc1ccc2oc(C(=O)OCC(=O)N(CC(C)C)c3c(N)n(Cc4ccccc4)c(=O)[nH]c3=O)c(C)c2c1`, for which the inhibition was 4.93% (inactive).
Next, `CC(=O)Nc1ccc(NC(=O)CSc2nnc(COc3ccccc3C)n2CC2CCCO2)cc1` (stereo not drawn): -3.51% (inactive); `Cc1noc(C)c1COC(=O)Cn1c(C)nc2ccccc21`: -15.5% (inactive); `O=C1[C@@H](c2ccccc2)[C@@H](c2ccccc2)N1c1cccnc1`: 59.7% (active).
Next, `Clc1ccc2nc3c(c(-c4ccccc4)c2c1)CNCC3`: -16% (inactive); `Cc1ccc(-c2cccc([C@H]3[C@@H]4C=CC[C@@H](C)[C@@H]4C(=O)N3Cc3ccccc3)c2)cc1`: 61.8% (active).
Regarding `Cn1c(=S)sc2ccc3ccccc3c21`, the inhibition was -8.89% (inactive).
Under `Cc1ccc(C(c2sc3nc(C)nn3c2O)N2CCN(c3ccccc3)CC2)cc1` (stereo not drawn) stands -16.6% (inactive).
Next, `COc1ccc(C(=O)Nc2ccccc2C(=O)N/N=C/c2ccc(O)c(OC)c2)cc1`: 80.5% (active); `CC[n+]1c(C)n(-c2ccccc2)c2ccc(NC(C)=O)cc21`: -45% (inactive).
Under `COc1ccc(OC)c(S(=O)(=O)Nc2cccc(-c3ccc4nncn4n3)c2)c1` stands -13.4% (inactive).
